Assay results from PubChem BioAssay (Tox21).
Several values for one entry are separate records, joined by “and”; a condition that tells them apart may be missing. Equal values may be shown once. Inconclusive results are not listed. Some compounds were tested as several samples or in several runs, with calls that do not always agree. Activity calls are given as the source filed them. Unless noted, calls follow the shape of the full dose curve.

Experiments:
[1] = Nuclear factor erythroid 2-related factor 2/antioxidant responsive element (Nrf2/ARE) small molecule agonists: luciferase reporter gene qHTS assay in human keratinocytes (AID 1919969); conditions: KeratinoSens HaCaT ARE-luciferase, luminescence, 24 h; series mostly up to 92.4 µM; also: nearly all actives have a fitted effect of over 35% in size; also: potency is read from the fitted curve at half-maximal effect
[2] = target: Gonadotropin-releasing hormone receptor (Homo sapiens) (UniProt P30968); test: Human gonadotropin-releasing hormone receptor (GnRHR) small molecule agonists, calcium flux assay in GnRHR-HEK293 cells (AID 1920063); conditions: calcium flux fluorescence, agonist mode; series mostly up to 57.6 µM; also: nearly all actives have a fitted effect of over 35% in size
Chain of Gonadotropin-releasing hormone receptor (Homo sapiens) (P30968 whole entry, looked up): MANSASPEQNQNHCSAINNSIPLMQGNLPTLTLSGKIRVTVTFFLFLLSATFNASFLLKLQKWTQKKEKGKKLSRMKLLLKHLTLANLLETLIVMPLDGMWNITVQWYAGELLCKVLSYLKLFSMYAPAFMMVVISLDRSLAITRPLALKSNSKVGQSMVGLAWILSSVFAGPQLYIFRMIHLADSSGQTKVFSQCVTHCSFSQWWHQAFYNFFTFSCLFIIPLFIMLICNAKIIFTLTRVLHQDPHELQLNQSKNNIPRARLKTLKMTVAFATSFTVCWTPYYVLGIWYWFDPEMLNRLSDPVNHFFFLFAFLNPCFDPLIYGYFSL
Procedure, shortened: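 Agonist mode: compounds at 15 concentrations, in triplicate, went onto calcium dye-loaded GnRHR-HEK293 cells. Intracellular calcium was then followed as 480/540 nm fluorescence at 1 s intervals over 3 min.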

[3] = target: KiSS-1 receptor (Homo sapiens) (UniProt Q969F8); test: Human kisspeptin (KISS1R) small molecule agonists, calcium flux assay in KISS1R-HEK293 cells (AID 1920064; active = well fitted activation curve with a large enough effect in the repeat runs); conditions: KISS1R-HEK293, calcium flux fluorescence, agonist; series mostly up to 76.8 µM
Chain of KiSS-1 receptor (Homo sapiens) (Q969F8 whole entry, looked up): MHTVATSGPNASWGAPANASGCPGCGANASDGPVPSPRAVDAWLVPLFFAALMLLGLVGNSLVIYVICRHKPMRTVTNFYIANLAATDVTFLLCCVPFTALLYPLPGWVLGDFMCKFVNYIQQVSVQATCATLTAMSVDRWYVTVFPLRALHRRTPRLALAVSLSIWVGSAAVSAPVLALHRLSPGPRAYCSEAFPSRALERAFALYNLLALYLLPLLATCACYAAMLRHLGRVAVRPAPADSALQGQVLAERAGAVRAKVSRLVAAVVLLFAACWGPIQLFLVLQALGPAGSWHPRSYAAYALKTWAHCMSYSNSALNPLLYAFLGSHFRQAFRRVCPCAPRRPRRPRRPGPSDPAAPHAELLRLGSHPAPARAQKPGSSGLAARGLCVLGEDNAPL
Procedure, shortened: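 Agonist mode: intracellular calcium rise tracked at 1 s intervals over 3 min (480/540 nm) immediately after compound addition to dye-loaded KISS1R-HEK293 stable cells. Each compound tested at 15 concentrations in triplicate.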

[4] = p53 small molecule agonists, cell-based qHTS assay with rat liver microsomes: qHTS cell viability counter screen (AID 1963580); conditions: p53RE-bla HCT-116 + rat microsomes, ATP viability, 16 h; series mostly up to 66 µM; also: nearly all actives have a fitted effect of over 45% in size; also: potency is read from the fitted curve at half-maximal effect
Procedure, shortened: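 After the beta-lactamase ratio was read, CellTiter-Glo was added to the same wells and luminescence measured at 30 min; cells had been treated 16 h at 37 C with compounds, rat liver microsomes and NADPH (0.5 mg/mL final each).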

[5] = p53 small molecule agonists, cell-based qHTS assay: qHTS cell viability counter screen (AID 1963581); conditions: p53RE-bla HCT-116 viability, ATP luminescence, 16 h; series mostly up to 66 µM; also: nearly all actives have a fitted effect of over 45% in size
Procedure, shortened: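 Counter screen read by CellTiter-Glo luminescence (ATP content, 30 min at room temperature), run in the same wells as the beta-lactamase reporter read. HCT-116 p53RE-bla cells saw compounds for 16 h at 37 C.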

[6] = target: 5-hydroxytryptamine receptor 2A (Homo sapiens) (UniProt P28223); test: 5-hydroxytryptamine receptor 2A (HTR2A) small molecule antagonists, cell-based qHTS assay (AID 1963586); conditions: HTR2A-CHO cells, DOI-induced calcium flux, fluorescence; series mostly up to 61.5 µM; also: nearly all actives have a fitted effect of over 45% in size; also: potency is read from the fitted curve at half-maximal effect
Chain of 5-hydroxytryptamine receptor 2A (Homo sapiens) (P28223 whole entry, looked up): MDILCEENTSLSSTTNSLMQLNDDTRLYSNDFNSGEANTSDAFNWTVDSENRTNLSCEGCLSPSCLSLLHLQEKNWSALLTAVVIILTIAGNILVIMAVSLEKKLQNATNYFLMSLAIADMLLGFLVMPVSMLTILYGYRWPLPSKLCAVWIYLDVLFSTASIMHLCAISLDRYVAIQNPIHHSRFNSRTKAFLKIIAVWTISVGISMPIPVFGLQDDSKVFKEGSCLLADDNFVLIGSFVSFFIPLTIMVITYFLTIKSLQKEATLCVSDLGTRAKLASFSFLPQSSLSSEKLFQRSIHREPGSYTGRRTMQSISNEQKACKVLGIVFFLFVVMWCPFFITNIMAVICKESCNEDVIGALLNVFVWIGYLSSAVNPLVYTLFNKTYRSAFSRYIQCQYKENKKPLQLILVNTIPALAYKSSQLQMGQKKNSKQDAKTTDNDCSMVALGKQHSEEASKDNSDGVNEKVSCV
Procedure, shortened: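 CHO cells stably expressing human HTR2A were plated for 18 h at 37 C, then loaded with calcium dye for 1 h. Compounds were preincubated 5 min at room temperature before DOI (4 nM solution) was added. Kinetic fluorescence was read for 3 min.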

[7] = target: 5-hydroxytryptamine receptor 2A (Homo sapiens) (UniProt P28223); test: 5-hydroxytryptamine receptor 2A (HTR2A) small molecule agonists, cell-based qHTS assay (AID 1963587); conditions: HTR2A-CHO cells, calcium flux fluorescence, agonist mode; series mostly up to 76.8 µM; also: nearly all actives have a fitted effect of over 30% in size
Procedure, shortened: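 CHO cells stably expressing human HTR2A, plated 18 h, loaded with calcium dye 1 h at 37 C. Agonist mode: compounds added and intracellular calcium fluorescence recorded kinetically for 2 min at 1 sec intervals.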

[8] = target: Muscarinic acetylcholine receptor M1 (Homo sapiens) (UniProt P11229); test: Cholinergic receptor muscarinic 1 (CHRM1) small molecule antagonists, cell-based qHTS assay (AID 1963588); conditions: CHRM1-CHO antagonist mode, calcium flux fluorescence; series mostly up to 61.5 µM; also: nearly all actives have a fitted effect of over 40% in size; also: potency is read from the fitted curve at half-maximal effect
Chain of Muscarinic acetylcholine receptor M1 (Homo sapiens) (P11229 whole entry, looked up): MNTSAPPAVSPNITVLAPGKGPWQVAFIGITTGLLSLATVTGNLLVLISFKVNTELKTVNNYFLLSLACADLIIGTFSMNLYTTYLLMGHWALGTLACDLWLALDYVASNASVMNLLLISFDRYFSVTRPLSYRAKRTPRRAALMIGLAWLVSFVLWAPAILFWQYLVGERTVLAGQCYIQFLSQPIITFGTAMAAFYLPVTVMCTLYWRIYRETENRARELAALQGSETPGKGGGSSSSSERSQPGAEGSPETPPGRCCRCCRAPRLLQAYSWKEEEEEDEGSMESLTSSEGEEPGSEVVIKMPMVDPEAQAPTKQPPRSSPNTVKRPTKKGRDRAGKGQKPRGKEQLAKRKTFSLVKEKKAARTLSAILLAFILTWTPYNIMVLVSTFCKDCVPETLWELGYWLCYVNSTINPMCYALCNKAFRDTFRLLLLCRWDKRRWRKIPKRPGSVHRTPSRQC
Procedure, shortened: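 Compounds were tested at 15 concentrations in three independent runs. Dye-loaded CHRM1-CHO cells were exposed 5 min at room temperature before stimulation by acetylcholine added at 50nM. Intracellular calcium was read kinetically on FDSS for 3 min.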

[9] = target: Muscarinic acetylcholine receptor M1 (Homo sapiens) (UniProt P11229); test: Cholinergic receptor muscarinic 1 (CHRM1) small molecule agonists, cell-based qHTS assay (AID 1963589); conditions: CHRM1-CHO cells, agonist mode, calcium flux fluorescence; series mostly up to 76.8 µM; also: nearly all actives have a fitted effect of over 35% in size
Procedure, shortened: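 Agonist-mode calcium-flux screen: compounds at 15 concentrations, three independent runs, were pin-transferred onto dye-loaded human CHRM1-CHO cells. Fluorescence was then recorded kinetically every second over minutes.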

[10] = cAMP Responsive Elements (CRE) small molecule agonists, cell-based qHTS assay (AID 1963590); conditions: CRE-bla HEK293T, beta-lactamase FRET ratio, 3 h; series mostly up to 92.4 µM
Procedure, shortened: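 Agonist mode: compound added to CRE-bla HEK 293T cells (2,000/well, 18 h after plating) for 3 h at 37 C/5% CO2. Reporter activity detected via FRET beta-lactamase substrate, 2 h room-temperature loading.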

[11] = cAMP Responsive Elements (CRE) small molecule antagonists, cell-based qHTS assay (AID 1963591; active = well fitted inhibition curve with a large enough effect in the signal ratio in the repeat runs, not every such curve was filed as active; the % refers to the signal ratio); conditions: CRE-bla HEK293T, beta-lactamase FRET ratio; series mostly up to 92.4 µM
Procedure, shortened: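 Antagonist mode: compounds are added alongside the adenylyl cyclase activator NKH477 (0.25 uM final) to CRE-bla HEK293T cells for 3 h. LiveBLAzer FRET substrate, 2 h at room temperature, reports bla expression.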

[12] = target: Beta-2 adrenergic receptor (Homo sapiens) (UniProt P07550); test: Adrenergic beta2 receptor (ADRB2) small molecule agonists, cell-based qHTS assay (AID 1963593); conditions: CHO-ADRB2 cells, cAMP HTRF, 30 min; series mostly up to 92.4 µM;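 also: CHO cells stably overexpressing human ADRB2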
Chain of Beta-2 adrenergic receptor (Homo sapiens) (P07550 whole entry, looked up): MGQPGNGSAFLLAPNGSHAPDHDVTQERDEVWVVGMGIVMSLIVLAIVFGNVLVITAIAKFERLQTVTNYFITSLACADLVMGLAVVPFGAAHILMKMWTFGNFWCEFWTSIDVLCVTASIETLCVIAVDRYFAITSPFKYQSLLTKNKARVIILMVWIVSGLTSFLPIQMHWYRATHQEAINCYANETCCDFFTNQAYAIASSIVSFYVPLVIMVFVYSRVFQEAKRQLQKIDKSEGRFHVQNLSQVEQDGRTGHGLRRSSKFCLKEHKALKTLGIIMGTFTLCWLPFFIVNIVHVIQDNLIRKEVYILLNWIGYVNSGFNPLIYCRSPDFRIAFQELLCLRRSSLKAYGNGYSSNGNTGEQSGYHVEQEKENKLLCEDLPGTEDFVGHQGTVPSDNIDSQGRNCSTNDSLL
Procedure, shortened: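 CHO cells stably over-expressing ADRB2 were plated overnight at 37C, then dosed with compounds plus a stimulation mix containing 100uM IBMX and 25uM Ro-20-1724 for 0.5hr at room temperature. cAMP was measured by HTRF competition, 1hr.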

[13] = target: D(2) dopamine receptor (Homo sapiens) (UniProt P14416); test: Dopamine D2 receptor (DRD2) small molecule agonists, cell-based qHTS assay (AID 1963594); conditions: HEK293-DRD2 cAMP HTRF, agonist mode, 30 min; series mostly up to 92.4 µM; also: nearly all actives have a fitted effect of over 35% in size
Chain of D(2) dopamine receptor (Homo sapiens) (P14416 whole entry, looked up): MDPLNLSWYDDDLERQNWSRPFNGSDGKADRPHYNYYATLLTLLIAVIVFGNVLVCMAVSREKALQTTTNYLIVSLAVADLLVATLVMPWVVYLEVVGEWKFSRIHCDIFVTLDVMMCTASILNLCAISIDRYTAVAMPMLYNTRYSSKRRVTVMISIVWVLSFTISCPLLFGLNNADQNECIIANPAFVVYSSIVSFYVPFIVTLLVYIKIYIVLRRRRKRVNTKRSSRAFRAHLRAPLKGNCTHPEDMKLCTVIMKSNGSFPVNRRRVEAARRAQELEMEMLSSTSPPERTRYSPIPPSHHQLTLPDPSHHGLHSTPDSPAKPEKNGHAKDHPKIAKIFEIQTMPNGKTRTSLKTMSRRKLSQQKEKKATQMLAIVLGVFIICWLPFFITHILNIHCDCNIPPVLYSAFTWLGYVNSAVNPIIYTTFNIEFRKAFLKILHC
Procedure, shortened: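 HEK293 cells stably expressing human DRD2, pre-treated with PDE inhibitor Ro20-1724 (0.1 mM final) and compound 10 min at room temperature, then stimulated with NKH477 (200nM […]) for 30 min. cAMP read by HTRF (665/620 nm).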

[14] = target: D(2) dopamine receptor (Homo sapiens) (UniProt P14416); test: Dopamine D2 receptor (DRD2) small molecule antagonists, cell-based qHTS assay (AID 1963595; active = well fitted inhibition curve with a large enough effect in the signal ratio in the repeat runs, with a control signal flat; the % refers to the signal ratio); conditions: HEK293-DRD2 cAMP HTRF antagonist mode; series mostly up to 92.4 µM
Procedure, shortened: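 In this cell-based antagonist screen, compounds act for 10 min at room temperature before a 30 min challenge with 12 nM quinpirole and 200 nM NKH477. cAMP is quantified by HTRF competition in DRD2-HEK293 cells containing 0.1 mM Ro20-1724.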

[15] = p53 small molecule agonists, cell-based qHTS assay with human liver microsomes (AID 1963577); conditions: HCT-116 p53RE-bla with human liver microsomes, ratio, 16 h; series mostly up to 66 µM;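 also: p53 response element beta-lactamase reporter cells with liver microsomes plus NADPH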
Procedure, shortened: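 Steps: plate p53RE-bla cells, incubate 5 h at 37 C; add compound in DMSO; add microsomes (0.5 mg/mL final) and NADPH (0.5 mg/mL final); incubate 16 h at 37 C; add LiveBLAzer, 2 h RT; read fluorescence.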

[16] = p53 small molecule agonists, cell-based qHTS assay with rat liver microsomes (AID 1963578); conditions: HCT-116 p53RE-bla, beta-lactamase ratio, 16 h; series mostly up to 66 µM
Procedure, shortened: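 Metabolic activation is supplied by rat liver microsomes with NADPH (each 0.5 mg/mL final). p53RE-bla cells incubate with compound 16 h at 37 C; reporter activity is measured by LiveBLAzer fluorescence.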

[17] = p53 small molecule agonists, cell-based qHTS assay with human liver microsomes: qHTS cell viability counter screen (AID 1963579); conditions: p53RE-bla HCT-116 viability, ATP luminescence, 16 h, HLM; series mostly up to 66 µM; also: nearly all actives have a fitted effect of over 45% in size
Procedure, shortened: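 After the 460/530 nm beta-lactamase read, CellTiter-Glo was added to the same wells and luminescence measured after 30 min at room temperature, giving viability of p53RE-bla cells treated 16 h with compounds plus microsomes and NADPH.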

[18] = p53 small molecule agonists, cell-based qHTS assay (AID 1963582; active = well fitted activation curve with a large enough effect in the signal ratio in the repeat runs, not every such curve was filed as active; the % refers to the signal ratio); conditions: HCT-116 p53RE-bla reporter, beta-lactamase FRET ratio, 16 h; series mostly up to 66 µM
Procedure, shortened: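 Read-out is beta-lactamase FRET fluorescence after 2 h at room temperature with LiveBLAzer B/G substrate. p53 response element-bla cells were treated 16 h at 37 C with compounds in DMSO, added 5 h after seeding.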

[19] = target: Beta-2 adrenergic receptor (Homo sapiens) (UniProt P07550); test: Adrenergic beta2 receptor (ADRB2) small molecule antagonists, cell-based qHTS assay (AID 1963592); conditions: CHO-ADRB2 cells, isoproterenol-stimulated cAMP HTRF ratio, 0.5 h; series mostly up to 92.4 µM; also: nearly all actives have a fitted effect of over 50% in size
Procedure, shortened: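 Assay format: CHO-ADRB2 cells, 18-20hr seeding at 37C/5% CO2, then compound plus 1nM isoproterenol agonist mix for 0.5hr RT. Homogeneous time-resolved fluorescence cAMP detection after 1hr, expressed as 665/615 nm ratio.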

[20] = G protein-coupled receptor (GPCR) small molecule agonists, calcium flux assay: HEK293 wild type cell line counter screen (AID 1920065); conditions: HEK293 WT calcium flux, fluorescence, agonist mode; series mostly up to 57.6 µM
Procedure, shortened: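 Calcium flux counter screen: compound added in agonist mode at 15 concentrations in triplicate to dye-loaded parental HEK293 cells. Fluorescence (480/540) read kinetically for 3 min; ATP served as positive control.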

Measured: Potency

COc1ccc2nc(N)sc2c1
inactive and 54.5 µM (active): [1]
not listed: [15] | [16] | [17] | [18] | [19] | [20]
inactive: all other assays above

Nc1nnnn1-c1ccccc1
not listed: [2] | [8] | [13] | [20]
inactive: all other assays above

O=c1c(-c2ccc(O)cc2)coc2cc(O)ccc12
active: [4] 10.1 µM | [6] 33.4 µM
not listed: [10] | [12] | [16]
inactive: all other assays above

Cc1ccc(N(C)C)cc1
inactive and 133 nM (active): [6]
not listed: [2] | [16]
inactive: all other assays above

C/C(=C(\CCO)SS/C(CCO)=C(\C)N(C=O)Cc1cnc(C)nc1N)N(C=O)Cc1cnc(C)nc1N
not listed: [3] | [12] | [18]
inactive: all other assays above

O=C(c1ccc2c(c1)C(=O)OC2=O)c1ccc2c(c1)C(=O)OC2=O
not listed: [12] | [14] | [17] | [18]
inactive: all other assays above

CO/N=C(/C(=O)N[C@@H]1C(=O)N2C(C(=O)O)=C(COC(N)=O)CS[C@H]12)c1ccco1
not listed: [1]
inactive: all other assays above

OCc1c2ccccc2cc2ccccc12
not listed: [12] | [20]
inactive: all other assays above

O=c1[nH]cnc2[nH]ncc12
not listed: [6] | [7] | [8] | [9] | [12] | [15] | [16] | [18]
inactive: all other assays above

Oc1ccc(C(c2ccc(O)cc2)C(Cl)(Cl)Cl)cc1
active: [1] 27.3 µM
not listed: [3] | [7] | [8] | [10] | [11] | [12] | [18] | [19]
inactive: all other assays above

CC(C)(CO)[C@@H](O)C(=O)NCCC(=O)O
not listed: [1] | [14]
inactive: all other assays above

FC(F)(F)/C(=N\OCC1OCCO1)c1ccc(Cl)cc1
not listed: [11] | [12] | [17]
inactive: all other assays above

CCc1ccc(C)nc1
not listed: [5] | [8] | [16] | [20]
inactive: all other assays above

CC[C@@H]1C[C@H](N(Cc2cc(C(F)(F)F)cc(C(F)(F)F)c2)C(C)=O)c2cc(C(F)(F)F)ccc2N1C(=O)OC(C)C
not listed: [1] | [5] | [14]
inactive: all other assays above

CC1(C)C(=O)N(Br)C(=O)N1Cl
not listed: [1] | [11] | [17]
inactive: all other assays above

CCCCCC=O
inactive and 11.9 nM (active): [8]
not listed: [2] | [7]
inactive: all other assays above

CC1CCC(C(C)C)C(O)C1 (configuration not stated)
not listed: [5] | [9] | [15] | [16] | [18]
inactive: all other assays above

OCC(CO)(CBr)CBr
not listed: [12] | [15] | [16] | [17] | [18] | [20]
inactive: all other assays above

CC(C)c1ccc2c(C(C)C)cc(C(C)C)c(S(=O)(=O)O)c2c1
not listed: [2] | [11] | [12]
inactive: all other assays above

O=C(O)CCc1ccccc1
not listed: [2] | [5] | [9] | [10]
inactive: all other assays above

CCN(C=O)CC
not listed: [1] | [2] | [12] | [18] | [20]
inactive: all other assays above

O=c1cc(CO)occ1O
not listed: [4] | [15] | [19]
inactive: all other assays above

CC(C)(C)c1n[nH]c(=O)n(N)c1=O
not listed: [6] | [20]
inactive: all other assays above

CCC(C)(O)CCC=C(C)C (configuration not stated)
not listed: [18] | [20]
inactive: all other assays above
